Drawing on PubChem BioAssay (NCI), this text covers growth inhibition for nine molecules.

Test [1] is described as follows: NCI Yeast Anticancer Drug Screen. Data for the rad50 strain (AID 155).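 Also: 0% = growth of vehicle-only cultures of the same strain.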 The settings on record: S. cerevisiae rad50 strain growth inhibition, hits give high values. Summed up: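 Growth of the mutant yeast was measured after compound exposure and referenced to vehicle-treated cultures.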
Test [2] is described as follows: NCI Yeast Anticancer Drug Screen. Data for the mec2-1 strain (AID 157). The settings on record: S. cerevisiae mec2-1 strain, hits give high values. The essentials:
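Growth inhibition is read against vehicle-treated controls after compound exposure of the mec2-1 yeast strain, which is defective in DNA damage repair or cell cycle control.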

Test [3] in a line: NCI Yeast Anticancer Drug Screen. Data for the sgs1 mgt1 strain (AID 161).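 Also: 0% = growth of cultures given vehicle only.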 The settings on record: S. cerevisiae sgs1 mgt1 strain, hits give high values. Summed up:
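This yeast growth screen uses a strain with defined DNA-repair lesions; compound-treated growth is compared with vehicle-treated growth.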

Test [4] in a line: NCI Yeast Anticancer Drug Screen. Data for the cln2 rad14 strain (AID 165).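 Also: 0% = growth equal to vehicle treated cultures.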 The settings on record: S. cerevisiae cln2 rad14 strain, hits give high values. Summed up: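 Growth inhibition, relative to vehicle-treated controls, is the read-out. The test organism is a yeast strain with defined genetic alterations, cln2 rad14.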
Test [5] in a line: NCI Yeast Anticancer Drug Screen. Data for the bub3 strain (AID 167). The conditions noted are these: S. cerevisiae bub3 mutant strain, hits give high values. Summed up: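 Whole-cell yeast assay. The mutant strain was incubated with compounds, and growth inhibition was determined by comparison with vehicle-treated cells.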
Test [6] can be described thus: NCI Yeast Anticancer Drug Screen. Data for the mlh1 rad18 strain (AID 175). The settings on record: S. cerevisiae mlh1 rad18 strain growth inhibition, hits give high values. The essentials:
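Cells of a genetically altered yeast strain, deficient in DNA damage repair, were treated with compound. Their growth was then compared with that of vehicle-treated cultures to give inhibition.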

The mark [7] stands for this setting: at 5.0 µM (retest, dose inferred, filed as 0.5).
[8] abbreviates: at 50.0 µM (retest, dose inferred, filed as 5.0).

This is part of a sample that, as a whole, favours compounds with a hit. Of some 79,000 tested, about 15% had one in any assay. Unmarked numbers belong to inactive results. Active and inactive are the calls of the source. Rule as the data show it: active = growth inhibition above about 70%; inactive = the rest.

Turning to `COC1=C(/C(=N/Nc2ccc([N+](=O)[O-])cc2[N+](=O)[O-])c2ccccc2)COC1=O`, the growth inhibition is -2% in test [1] (setting [7]); -6% in test [1] (setting [8]); 17.1% in test [1] (at 50.0 µM); 0% in test [2] (setting [7]); -4% in test [2] (setting [8]); 9.25% in test [2] (at 50.0 µM). The growth inhibition in test [3] (setting [7]) was -3%; in test [3] (setting [8]), -7%; in test [3] (at 50.0 µM), -8.25%; in test [4] (setting [7]), 4%; in test [4] (setting [8]) it was 15%; in test [4] (at 50.0 µM), 4.15%. Also, the growth inhibition was 3% in test [5] (setting [7]); -3% in test [5] (setting [8]); 93.3% (active) in test [5] (at 50.0 µM); 3% in test [6] (setting [7]); -6% in test [6] (setting [8]); 4.9% in test [6] (at 50.0 µM).
`COc1cc2c(cc1O)C1C(O)C(O)C=C3CCN(C2)C31` (configuration not stated): the growth inhibition is 4% in test [1] (setting [7]); 97% (active) in test [1] (setting [8]); 85.5% (active) in test [1] (at 50.0 µM); 4% in test [2] (setting [7]); 97% (active) in test [2] (setting [8]); 84.8% (active) in test [2] (at 50.0 µM). Further, the growth inhibition is 5% in test [3] (setting [7]); 96% (active) in test [3] (setting [8]); 82.5% (active) in test [3] (at 50.0 µM); 14% in test [4] (setting [7]); 96% (active) in test [4] (setting [8]); 84% (active) in test [4] (at 50.0 µM). Also, the growth inhibition is 2% in test [5] (setting [7]); 95% (active) in test [5] (setting [8]); 85.5% (active) in test [5] (at 50.0 µM); 3% in test [6] (setting [7]); 97% (active) in test [6] (setting [8]); 86.9% (active) in test [6] (at 50.0 µM).
In the case of `CC(C)c1ccc(C2C3=C(N=C4SCC(=O)N42)C(=O)c2ccccc23)cc1` (configuration not stated), the growth inhibition in test [1] (setting [7]) was 7%; in test [1] (setting [8]), -6%; in test [1] (at 50.0 µM) it was 86.7% (active); in test [2] (setting [7]) it was -20%; in test [2] (setting [8]) it was 3%; in test [2] (at 50.0 µM), 68.2%. Further, the growth inhibition was -6% in test [3] (setting [7]); 5% in test [3] (setting [8]); 89.2% (active) in test [3] (at 50.0 µM); -31% in test [4] (setting [7]); 8% in test [4] (setting [8]); 83% (active) in test [4] (at 50.0 µM). The growth inhibition in test [5] (setting [7]) is -41%; in test [5] (setting [8]) it was 41%; in test [5] (at 50.0 µM), 80.3% (active); in test [6] (setting [7]), -39%; in test [6] (setting [8]), 2%; in test [6] (at 50.0 µM), 42.2%.
For `Cc1cc([N+](=O)[O-])ccc1NC(=O)N(C)CCOC(=O)Nc1ccccc1`, the growth inhibition in test [1] (setting [7]) was 48%; in test [1] (setting [8]) it was 90% (active); in test [1] (at 50.0 µM) it was 84% (active); in test [2] (setting [7]) it was 43%; in test [2] (setting [8]), 95% (active); in test [2] (at 50.0 µM) it was 89.2% (active). In addition, the growth inhibition in test [3] (setting [7]) is 42%; in test [3] (setting [8]), 96% (active); in test [3] (at 50.0 µM), 89.5% (active); in test [4] (setting [7]) it was 32%; in test [4] (setting [8]), 97% (active); in test [4] (at 50.0 µM) it was 86.4% (active). The growth inhibition was 44% in test [5] (setting [7]); 97% (active) in test [5] (setting [8]); 89.3% (active) in test [5] (at 50.0 µM); 64% in test [6] (setting [7]); 96% (active) in test [6] (setting [8]); 87.8% (active) in test [6] (at 50.0 µM).
In the case of `O=C1C(=C2C(=O)c3ccccc3[N+]2=O)N([O-])c2ccccc21`, the growth inhibition in test [1] (setting [7]) was -2%; in test [1] (setting [8]), 36%; in test [1] (at 50.0 µM), 69%; in test [2] (setting [7]), -6%; in test [2] (setting [8]), 59%; in test [2] (at 50.0 µM) it was 56%. Also, the growth inhibition in test [3] (setting [7]) is -3%; in test [3] (setting [8]), 52%; in test [3] (at 50.0 µM), 84.3% (active); in test [4] (setting [7]) it was -10%; in test [4] (setting [8]) it was 15%; in test [4] (at 50.0 µM), 68%. Further, the growth inhibition in test [5] (setting [7]) was -6%; in test [5] (setting [8]), 31%; in test [5] (at 50.0 µM) it was 57.8%; in test [6] (setting [7]) it was -5%; in test [6] (setting [8]), 56%; in test [6] (at 50.0 µM), 85.5% (active).
For the molecule `COC(=O)c1c2c(cc3c1CC1(Cc4cc5c(c(C)c4C1)CCC5)C3)CCC2` (configuration not stated), the growth inhibition in test [1] (setting [7]) was 15%; in test [1] (setting [8]), 12%; in test [1] (at 50.0 µM) it was -32.5%; in test [2] (setting [7]), 6%; in test [2] (setting [8]), 5%; in test [2] (at 50.0 µM), -46.4%. The growth inhibition is 9% in test [3] (setting [7]); 12% in test [3] (setting [8]); -31.9% in test [3] (at 50.0 µM); -4% in test [4] (setting [7]); 13% in test [4] (setting [8]); -11.1% in test [4] (at 50.0 µM). Also, the growth inhibition was 14% in test [5] (setting [7]); 10% in test [5] (setting [8]); -13.1% in test [5] (at 50.0 µM); 12% in test [6] (setting [7]); 11% in test [6] (setting [8]); -22.9% in test [6] (at 50.0 µM).
As to `O=C(C[n+]1ccccc1)c1ccc2ccc3ccc(Cl)cc3c2c1`, the growth inhibition was 4% in test [1] (setting [7]); 67% in test [1] (setting [8]); 59.1% in test [1] (at 50.0 µM); 0% in test [2] (setting [7]); 26% in test [2] (setting [8]); 32% in test [2] (at 50.0 µM). Moreover, the growth inhibition in test [3] (setting [7]) was 3%; in test [3] (setting [8]), 56%; in test [3] (at 50.0 µM), 35.5%; in test [4] (setting [7]), 2%; in test [4] (setting [8]) it was 39%; in test [4] (at 50.0 µM), -90.4%. The growth inhibition in test [5] (setting [7]) is -2%; in test [5] (setting [8]), 46%; in test [5] (at 50.0 µM), 2.15%; in test [6] (setting [7]), 29%; in test [6] (setting [8]) it was 82% (active); in test [6] (at 50.0 µM) it was 72.5% (active).
`CCOC(=O)/C(=C\c1ccc(Cl)cc1)C(C)=O`: the growth inhibition in test [1] (setting [7]) was 31%; in test [1] (setting [8]), 98% (active); in test [1] (at 50.0 µM) it was 93.2% (active); in test [2] (setting [7]), 49%; in test [2] (setting [8]), 99% (active); in test [2] (at 50.0 µM), 94.5% (active). Further, the growth inhibition is 33% in test [3] (setting [7]); 98% (active) in test [3] (setting [8]); 93.3% (active) in test [3] (at 50.0 µM); 29% in test [4] (setting [7]); 98% (active) in test [4] (setting [8]); 92% (active) in test [4] (at 50.0 µM). Also, the growth inhibition in test [5] (setting [7]) was 79% (active); in test [5] (setting [8]), 99% (active); in test [5] (at 50.0 µM), 92.2% (active); in test [6] (setting [7]) it was 79% (active); in test [6] (setting [8]) it was 98% (active); in test [6] (at 50.0 µM), 91.5% (active).
In the case of `COC(=O)c1cccc2cccc(C(=O)Nc3ccc(C)cc3C)c12`, the growth inhibition in test [1] (setting [7]) is 74% (active); in test [1] (setting [8]), 99% (active); in test [1] (at 50.0 µM), 86.2% (active); in test [2] (setting [7]), 79% (active); in test [2] (setting [8]), 99% (active); in test [2] (at 50.0 µM), 91.9% (active). The growth inhibition in test [3] (setting [7]) was 60%; in test [3] (setting [8]) it was 99% (active); in test [3] (at 50.0 µM), 83.2% (active); in test [4] (setting [7]) it was 33%; in test [4] (setting [8]), 99% (active); in test [4] (at 50.0 µM) it was 87.7% (active). The growth inhibition in test [5] (setting [7]) was 76% (active); in test [5] (setting [8]), 92% (active); in test [5] (at 50.0 µM), 90.5% (active); in test [6] (setting [7]), 90% (active); in test [6] (setting [8]), 99% (active); in test [6] (at 50.0 µM), 89.7% (active).
